Compound activity deposited in PubChem BioAssay by several laboratories.
Rv3671c protease = inhibitors of M. tuberculosis serine protease Rv3671c | P9WHR9 | inhibition, % at 5.96 µM | actives 0.048% (n = 320,000); in the data active = inhibition above about 38%;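 also: extracellular domain of Rv3671c used as enzyme; 0% = enzyme with DMSO and 100% = no enzyme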
Target sequence (P9WHR9 whole entry, looked up, the tested form may be a part): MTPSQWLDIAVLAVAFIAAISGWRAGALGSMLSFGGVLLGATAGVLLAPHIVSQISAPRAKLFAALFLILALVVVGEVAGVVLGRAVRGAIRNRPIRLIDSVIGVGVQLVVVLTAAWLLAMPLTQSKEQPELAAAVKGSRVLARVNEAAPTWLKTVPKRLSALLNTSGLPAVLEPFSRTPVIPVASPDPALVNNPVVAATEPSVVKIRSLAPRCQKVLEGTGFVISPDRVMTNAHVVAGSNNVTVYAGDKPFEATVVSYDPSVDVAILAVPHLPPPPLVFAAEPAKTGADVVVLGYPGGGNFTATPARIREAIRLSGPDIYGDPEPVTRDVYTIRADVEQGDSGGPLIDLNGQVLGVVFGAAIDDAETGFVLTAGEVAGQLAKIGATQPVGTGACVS
UGM FP inh = inhibitors of M. tuberculosis UDP-galactopyranose mutase | actives 0.06% (n = 320,000) | AID 504406 | inhibition, % at 10 µM | purified UGM, fluorescence polarization probe displacement | P9WIQ1; in the data active = inhibition above about 10%, passing the limit was not always enough
SSB-PriA inh = inhibitors of Klebsiella pneumoniae PriA binding to SSB C-terminal tail. actives 0.6% (n = 430,000). inhibition, % at 33 µM. AlphaScreen SSBct-PriA binding, biotinylated peptide; in the data active = inhibition mostly above about 37%, no sharp cut-off; inactive = mostly below about 20%;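 also: plate controls were negative control peptide for no effect and reference peptide for full effect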
RecA intein inh = Mtb RecA intein splicing inhibition; P9WHJ3; cell-free RecA intein splicing, fluorescence; inhibition, % (test concentration not listed); actives 0.75% (n = 290,000); AID 2221; in the data active = inhibition above about 30%;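 also: 0% = vehicle wells and 100% = reference inhibitor control wells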
Mtb bLac sens = beta-lactam sensitization of Mtb H37Rv | M. tuberculosis H37Rv growth with meropenem, percent inhibition | inhibition, % at 25 µM | AID 434955 | actives 0.27% (n = 330,000); call rule not given here;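 also: growth measured after seven days incubation then overnight dye step; 0% = bacteria only wells and 100% = bacteria with antibiotic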
* = called active by the depositor; / = no result given; + = active, no number; ! = a repeat was not active. Most compounds without a hit are left out; they make up all but 1.1% or so of the library.

SMILES	Rv3671c protease	UGM FP inh	SSB-PriA inh	RecA intein inh	Mtb bLac sens
CCn1nc([N+](=O)[O-])c(C(C#N)c2nc3cc(C(F)(F)F)ccc3s2)c(Cl)c1=O (stereo unspecified)	22.5	2.7	73.3*	3.7	10.3
Cc1ccc(N=Nc2c(C)nn(-c3ccccc3)c2N)cc1[N+](=O)[O-]	/	/	68.0*	/	/
CC(=O)OCCCNc1cc(Sc2ccc(C)cc2)c2nonc2c1[N+](=O)[O-]	-3.4	3.6	-12.3	14.6	9.3
CN1CCN(C2CCN(Cc3ccc(O)c4ncccc34)CC2)CC1	7.9	-1.6	55.9*	/	-15.7
COCCn1c(SCC(=O)NCc2ccc(F)cc2)nc2ccccc21	4.8	1.0	9.2	-3.1	-8.2
CC1(C)CC(=NNC(=S)Nc2ccccc2F)c2cc(O)ccc2O1	/	/	45.2*	/	/
COc1ccc(S(=O)(=O)N(CC(C)C)C2CCS(=O)(=O)C2)cc1 (stereo unspecified)	/	/	12.0	/	/
COc1ccc(C(=O)c2oc3ccc(NC(=O)C4CCCCC4)cc3c2C)cc1OC	/	/	-5.0	/	/
CN(C)CCN(C(=O)c1cccc2ccccc12)c1nc2cc3c(cc2s1)OCO3	2.0	3.0	46.8*	3.7	8.8
O=C(O)[C@@H]1CCCC[C@@H]1C(=O)N1CCc2ccccc2C1CN1C(=O)c2ccccc2C1=O (stereo partly specified)	-1.4	-0.8	54.8*	-0.3	/
Cc1cc(C)c2sc(N(CCCN(C)C)C(=O)c3ccc(S(=O)(=O)N(C)Cc4ccccc4)cc3)nc2c1	-3.5	-0.3	49.0*	21.1	96.6
O=C(c1ccncc1)N1CCCC[C@H](c2ccc(F)cc2)C1	/	/	-7.0	/	/
Cc1cc2ccccc2n1CCNC(=O)COc1ccccc1	10.2	2.9	48.6*	-3.0	/
c1ccc(-c2csc(Nc3ncccn3)n2)nc1	/	/	69.9*	/	/
COc1ccc(-n2nnnc2CNC(=O)C2CCCC2)cc1	/	/	-3.0	/	/
COc1ccc(-c2cc(=O)oc3cc(OCC(=O)NCCCn4ccnc4)ccc23)cc1	1.8	-1.7	3.3	5.8	-8.6
CCOC(=O)c1c(NC(=O)c2ccco2)sc2c1CCN(C(=O)OCC)C2	/	/	-14.0	/	/
Cc1cc(C)c(S(=O)(=O)N2CCOC2CNC(=O)C(=O)NCCCn2ccnc2)c(C)c1 (stereo unspecified)	2.6	1.0	49.8*	-0.8	-5.8
COc1ccccc1-c1nnc2n1N=C(c1ccc(Cl)cc1)CS2	/	/	19.0	/	/
CN(C)CCCN(C(=O)c1ccc(S(=O)(=O)N(C)Cc2ccccc2)cc1)c1nc2cc3c(cc2s1)OCO3	7.3	-1.5	40.0*!	-0.4	50.8
O=[N+]([O-])c1ccc(O)c2cccnc12	-5.1	2.3	4.1	/	0.7
CCCCOc1ccccc1-c1cc(C(=O)Nc2cc(Cl)c(OC)cc2OC)[nH]n1	/	/	-14.0	/	/
O=C(Oc1c(CN2CCOCC2)cc(Cl)c2cccnc12)c1ccccc1F	8.1	1.4	58.3*	-2.8	98.5
CC(C)(C)c1ccc(C(=O)NCc2n[nH]c(=S)n2-c2ccc(Cl)c(Cl)c2)cc1	/	/	8.0	/	/
CC(C)(C)c1ccc(OCCn2cnc(Cl)c2Cl)cc1	/	/	98.3*	/	/
SMILES	Rv3671c protease	UGM FP inh	SSB-PriA inh	RecA intein inh	Mtb bLac sens
C=C(C)CNC(=S)NN=C(C)c1ccc(Cl)s1	/	/	5.2	/	/
COc1ccccc1Nc1ccc2c(O)cc(S(=O)(=O)O)cc2c1	/	/	51.4*	/	/
CC(C)=NNc1ncnc2nc[nH]c12	/	/	49.5*	/	/
CC(=O)N1CCc2cc(NC(=O)CSc3nnc4sc5ccccc5n34)ccc21	/	/	-6.0	/	/
O=C(CCCN1C(=O)c2cccc3cccc(c23)C1=O)N1CCN(c2ccccc2O)CC1	2.0	-3.4	3.1	-5.0	-0.2
COc1ccccc1N1CCN(C(=O)Nc2cccc([N+](=O)[O-])c2)CC1	/	/	14.0	/	/
COc1cc(/C=N/NC(=O)CC#N)ccc1OCc1ccccc1	/	/	+	/	/
CC(=NNc1nc2ccccc2o1)c1ncccn1	/	/	100.9*	/	/
Cc1ccc(NC(=O)Nc2c[nH]c3ccccc23)cc1Cl	/	/	-10.0	/	/
CCOC(=O)Cc1c(C)c2c(C)[nH]nc2oc1=O	-4.5	-1.9	1.4	38.6*	-0.3
C=CCn1ccc(=NC=C(C#N)C#N)c2ccccc21	1.5	35.7*	-2.5	0.0	5.1
O=C(CSc1nnc(-c2ccccn2)n1Cc1ccco1)Nc1ccc(Cl)cc1	/	/	12.2	/	/
Cn1nc(C(C)(C)C)cc1C(=O)Sc1cccc(Br)c1	-5.6	-0.7	2.7	42.7*	-1.2
